Screens: PubChem BioAssay, several laboratories
CYP2C9 act = activators of human CYP2C9. activation factor at 5 µM. recombinant CYP2C9, luciferin-H conversion, luminescence; stronger effect = higher value; factor 1 = untreated enzyme, 0 = blocked. 1.4% of 96,000 active;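 active = activation factor of 2 or more for CYP2C9 at a 5 µM dose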
Target sequence (P11712 whole entry, looked up): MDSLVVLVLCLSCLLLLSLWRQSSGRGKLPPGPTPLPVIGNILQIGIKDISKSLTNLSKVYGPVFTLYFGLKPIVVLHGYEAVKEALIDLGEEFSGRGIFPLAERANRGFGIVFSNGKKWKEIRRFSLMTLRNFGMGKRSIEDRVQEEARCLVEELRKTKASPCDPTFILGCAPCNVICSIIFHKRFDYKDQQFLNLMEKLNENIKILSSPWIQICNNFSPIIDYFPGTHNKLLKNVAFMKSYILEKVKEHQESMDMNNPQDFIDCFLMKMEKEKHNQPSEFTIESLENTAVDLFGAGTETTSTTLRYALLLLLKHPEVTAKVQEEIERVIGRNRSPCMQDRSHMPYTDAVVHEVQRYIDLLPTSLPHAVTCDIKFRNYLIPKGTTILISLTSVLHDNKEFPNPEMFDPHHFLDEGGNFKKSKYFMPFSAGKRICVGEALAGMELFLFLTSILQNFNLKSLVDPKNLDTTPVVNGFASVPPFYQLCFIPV
CYP2C19 activ = increases human CYP2C19 enzyme activity; P33261; recombinant CYP2C19, luciferin-H EGE luminescence; stronger effect = higher value; 0 = fully inhibited enzyme, 1 = untreated enzyme; activation factor at 5 µM; 96,000 tested, under 10 active;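 active = activation factor of at least 2 at 5 µM in the primary screen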
Pyk2 oligo antag = Pyk2 (human) oligomerization antagonism; 0.83% of 99,000 active; z-score (the deposit names both 25 µM and 10 µM); AID 1347419; Q293 cells, Pyk2 FERM NanoBiT luminescence; stronger effect = lower value;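 active = Z-score of -3 or lower, scaled per plate to the spread of control and sample wells; inactive = z-score above -3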;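 also: negative z-score means lost luminescence so less FERM oligomerization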
CYP2C9 inhib = inhibitors of human CYP2C9; P11712; CYP2C9 Supersomes, luciferin-H conversion, luminescence; inhibition, % at 5 µM; 20% of 96,000 active; AID 777;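 active = blocking of liver enzyme CYP2C9 beyond about 50% at 5 µM, limit read from the data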
Cav32 inh = blocks human Cav3.2 T-type calcium channel; AID 449739; B-score at 10 µM; Cav3.2-expressing cells, Fluo-4 calcium fluorescence FDSS; stronger effect = lower value; O95180; 4% of 100,000 active;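 active = single-dose well whose peak fluorescence ratio is a statistical outlier from its plate by either plate-standardised score or position-corrected B-score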
CYP2C19 inh = inhibitors of human CYP2C19; CYP2C19 Supersomes, luciferin-H EGE luminescence, 30 min; inhibition, % at 5 µM; 21% of 96,000 active;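 active = CYP2C19 inhibition above a set limit at 5 µM in the primary screen, cut at about 50% in these data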
Hits are given with their value; . = inactive; / = no result given. Compounds with a hit are over-represented: about 27% of the library has one in this group of screens.

SMILES	CYP2C9 act	CYP2C19 activ	Pyk2 oligo antag	CYP2C9 inhib	Cav32 inh	CYP2C19 inh
CC(C)OC(=O)CCCN1C(=O)c2ccc(N)cc2C1=O	.	.	.	.	/	74
COc1ccc(N2C(=O)C3CCCN3C2=O)cc1 (centres undefined)	.	.	.	.	.	.
COc1cc(CNCCSc2nnnn2C)cc(Br)c1OCc1ccccc1F	.	.	.	.	.	68
Cc1nc(NCc2ccccn2)c2ccccc2n1	.	.	.	.	.	.
Cc1cc(C)n(-c2ccc(C(=O)OCC(=O)NCc3ccco3)cc2)n1	.	.	.	.	.	.
Cc1nn(Cc2ccc(Cl)c(Cl)c2)c(C)c1NC(=O)c1cn(-c2ccccc2)nc1-c1ccccc1	.	.	.	90	-5.1	.
CCc1ccc(-c2cn(-c3nc(C)cc(C)n3)c(=N)o2)cc1	.	.	.	.	.	59
O=C1C(c2ccc(F)cc2)N(Cc2ccc3c(c2)OCO3)C(=O)CN1C1CCCCCC1 (centres undefined)	.	.	.	55.8	.	.
O=C(Nc1ccc(F)cc1)c1ccccc1	.	.	.	.	.	.
Cc1cc(N2C(=O)C(=O)/C(=C(/O)c3ccccc3)C2c2cccs2)no1 (centres undefined)	.	.	.	71	.	.
CCCc1ccc(S(=O)(=O)NCCc2ccncc2)cc1	.	.	.	98	.	99
COc1cc2[nH]c(=O)n(CCC(=O)N3CCc4ccccc4C3)c(=O)c2cc1OC	.	.	.	.	.	.
O=C(c1cccc(F)c1)N1CCN(c2cccc(Cl)c2)CC1	.	.	.	86	.	94
O=C(Nc1sc2c(c1C(=O)NC1CCCCC1)CCC2)c1ccco1	.	.	.	.	.	.
CC(C)c1ccc(C(=O)N2CCN(CCO)CC2)cc1	.	.	.	.	.	.
C/C(=N\NC(=O)C1COc2ccccc2O1)c1cccs1 (centres undefined)	.	.	.	.	.	80
Cc1csc(/C(=N\O)c2csc(C)n2)n1	.	.	.	.	.	.
CC1CC(C)CN(C(=O)COc2ccc(-c3nnco3)cc2)C1 (centres undefined)	.	.	.	.	.	50
Cc1ccc2[nH]cc(CCNC(=O)Nc3ccccc3)c2c1	.	.	.	53.5	-3.93	97.1
CCOC(=O)CN1C(=O)C(=O)c2cccc(C)c21	.	.	/	.	.	.
O=C(CN1CCCCCC1)Nc1cccc(Br)c1	.	.	.	.	.	.
O=C(NNC(=O)C1CCCO1)c1ccc(Cl)cc1 (centres undefined)	.	.	.	.	.	.
CCCNC(=O)C1(CC2CC(c3ccccc3)=NO2)CCN(C(=O)Cc2ccc(F)cc2)CC1 (centres undefined)	/	/	/	/	.	/
CCOc1ccc(C2NC(=O)NC(C)=C2C(=O)OC)cc1C (centres undefined)	.	.	.	.	.	.
COc1ccccc1NC(=O)CSc1nnnn1C	.	.	.	.	.	.
SMILES	CYP2C9 act	CYP2C19 activ	Pyk2 oligo antag	CYP2C9 inhib	Cav32 inh	CYP2C19 inh
Cc1cc(C)n(C(=O)CNC(=O)c2cccs2)n1	.	.	.	.	.	.
CCCCOc1ccc(/C=N/NC(=O)c2csc(C)c2C)cc1	.	.	.	60	.	65
COc1ccc(Cn2c(=O)oc3ccc(C)cc32)cc1OC	.	.	.	79	.	98
O=C(c1ccc(Cl)cc1)C1CCN(C(=O)NC2CCCCC2)CC1	.	.	.	85	.	93
O=C(CCSc1ccccc1)N1CCOCC1	.	.	.	.	.	.
COc1ccccc1NC(=O)COc1ccc(C(F)(F)F)cc1[N+](=O)[O-]	/	/	.	/	.	/
CCOC(=O)C1CCN(c2c(NCc3ccc(C(=O)NCCC(C)C)cc3)c(=O)c2=O)CC1	.	.	.	59	.	.
O=C(O)CCn1c(=O)c2ccccc2c2ccccc2c1=O	.	.	.	.	.	.
C=CCc1c(C)nc(SCC(=C)C)[nH]c1=O	.	.	.	.	.	54.9
CCOc1ccc(CC(=O)NCc2cn3c(C)csc3n2)cc1	.	.	/	.	.	.
